Source: PubChem (several laboratories)
BoNT A protease: BoNT A light chain protease inhibition | multiplex microsphere protease substrate cleavage, flow cytometry | inhibition, % at 10 µM | 0.17% of 360,000 active; further: plate controls were buffer without enzyme for full effect and enzyme alone for no effect
BoNT F protease: inhibitors of Botulinum neurotoxin F light chain protease. Multiplex microsphere protease cleavage assay, flow cytometry. inhibition, % at 10 µM. 0.22% of 360,000 active; in the data active means inhibition above about 35%, passing the limit was not always enough; inconclusive means no clear call, values can overlap the other calls; further: plate controls were buffer without enzyme for full effect and enzyme alone for no effect
Anthrax LF inh2: anthrax lethal factor protease inhibition. 0.12% of 360,000 active. P15917. multiplex microsphere protease cleavage assay, LF. inhibition, % at 10 µM; further: plate controls were buffer without enzyme for full effect and enzyme alone for no effect
Autofluor counter: compound fluorescence in toxin protease inhibitor counterscreen; compound autofluorescence counterscreen, microsphere flow cytometry; active compounds read high; fluorescence intensity (no concentration beside the values); 3.1% of 360,000 active; in the data active means fluorescence intensity above about 16000; inconclusive means no clear call, values can overlap the other calls
MazEF act: increases E. coli MazEF RNase cleavage of RNA. P0AE70. FAM/BHQ RNA-DNA oligo cleavage fluorescence, 5 h. activation, % at 20 µM. 0.32% of 350,000 active; in the data active means activation above about 50%
Target sequence (P0AE70 whole entry, looked up): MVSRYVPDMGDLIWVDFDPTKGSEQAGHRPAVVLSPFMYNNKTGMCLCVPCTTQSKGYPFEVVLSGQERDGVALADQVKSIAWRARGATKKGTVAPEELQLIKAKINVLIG
PfHsp40 yeast: rescue of PfHsp40-mediated yeast toxicity | growth rescue, % at 12.5 µM | S. cerevisiae expressing PfHsp40, growth rescue, ATP luminescence | 0.68% of 340,000 active; in the data active means growth rescue above about 28%, passing the limit was not always enough; inconclusive means no clear call, values can overlap the other calls;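 further: yeast W303a lacking pdr1 and pdr3 grown in galactose medium; growth measured after three days at 30 °C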
* hit, by the source's call; ? = inconclusive; / = no result given. An excerpt weighted towards active compounds, which were near 4.3% of everything screened. Unless noted, no stated cut-off is given here; in the data, active means inhibition above about 30%; inconclusive means no clear call, values can overlap the other calls; inactive means below that.

SMILES | BoNT A protease | BoNT F protease | Anthrax LF inh2 | Autofluor counter | MazEF act | PfHsp40 yeast
COc1cc(C(=O)OCCCOC(=O)c2cc(OC)c(OC)c(OC)c2)cc(OC)c1OC | -0.8 | 5.1 | -1.3 | 5918 | 2.0 | 1.1
Cc1cc(NC(=O)CCOc2ccc(F)cc2)no1 | / | / | / | / | -13.5 | -0.7
Cn1c(COc2ccccc2)nnc1SCC(=O)Nc1ccc2c(c1)OCO2 | -0.1 | 0.2 | -0.3 | 10530 | 3.4 | 1.2
O/N=C(/c1ccccc1)c1cc2cc(Br)cc(Br)c2o1 | 0.2 | 10.3 | 30.5* | 3708 | -15.4 | -0.8
COc1ccc(NC(=O)CN(C)C(=O)c2ccc3ccccc3c2)cc1 | -0.6 | 6.4 | 1.5 | 4354 | 6.2 | -0.6
Cc1ccc(S(=O)(=O)NCCCCCC(N)=O)cc1 | 0.4 | ? | 3.6 | ? | -0.7 | -0.1
O=C(NC1CCN(Cc2ccccc2)CC1)C1COc2ccccc2O1 (stereo not drawn) | 0.6 | -7.4 | -3.3 | 4314 | 3.2 | 1.0
CCOC(=O)c1c(NC(=O)/C=C/C(=O)O)sc(C)c1-c1ccc(C(C)(C)C)cc1 | 0.0 | -3.0 | -1.9 | 4261 | -2.9 | -0.3
CCOc1ccc(S(=O)(=O)NCCC(=O)NCCc2ccc(C(C)C)cc2)cc1 | -0.2 | 4.8 | -0.3 | 6896 | 0.9 | 0.3
CCOC(=O)CN(C(=O)CSc1nnc(-c2ccc(OC)c(OC)c2)o1)c1ccccc1 | ? | -2.4 | 1.4 | 20211* | 1.4 | 0.0
COC(=O)c1cc2sccc2n1Cc1ccc(C)cc1 | -1.9 | -2.8 | -0.4 | 24673* | -4.3 | 0.4
Cn1c(CCNC(=O)c2cccs2)nnc1SCC(=O)N1CCN(c2ccccc2)CC1 | ? | 1.4 | 0.5 | 23569* | 5.4 | 0.8
CCCC(=O)NC(c1ccco1)c1c(O)ccc2ccccc12 (stereo not drawn) | ? | -2.1 | -0.6 | 24638* | -6.6 | -1.0
CC(=O)NCCn1c(SCC(=O)NCCC(C)C)nc2ccccc2c1=O | -3.5 | -2.8 | -0.1 | 23356* | -1.4 | -0.6
CN(C)c1ccc(NC(=O)CN2CCc3ccccc3C2)cc1 | 4.7 | -33.1 | -9.4 | 3577 | 14.0 | 0.8
COc1ccc(/C=C2\SC(=S)N(CCCC(=O)Nc3ccccn3)C2=O)cc1OC | 39.0* | 10.5 | 24.0 | 3074 | -20.7 | 0.1
O=C(CSCCc1ccccn1)Nc1ccccn1 | 0.5 | -6.2 | -5.1 | 3293 | -22.1 | -1.0
Cc1cnc(C(=O)OCC(=O)c2ccc(Cl)cc2)cn1 | -0.7 | 8.1 | 1.8 | 5970 | 2.8 | 0.0
CC(C)C[C@@H](CN=[N+]=[N-])N1CCN(C)CCC1=O | -0.1 | 4.5 | -6.8 | 3996 | 0.8 | -0.6
CCOC(=O)CC1COCCN1Cc1cn[nH]c1-c1cc(OC)c(OC)c(OC)c1 (stereo not drawn) | -0.1 | -6.1 | -1.6 | 4724 | 3.6 | -0.6
O=C(NCc1cccs1)C(=O)NCC(c1ccco1)N1CCN(c2ccccc2F)CC1 (stereo not drawn) | -0.5 | 0.1 | -6.5 | 6011 | -2.9 | 0.5
Cc1nn2c(NCc3ccccn3)cc(C(C)C)nc2c1-c1ccccc1 | -0.8 | -2.6 | 2.7 | 5765 | -4.3 | 36.9*
COc1ccc2ccccc2c1/C=N/NC(=S)Nc1cc(S(=O)(=O)N2CCOCC2)ccc1N1CCOCC1 | 5.6 | 13.7 | 6.0 | 10114 | -3.7 | -0.5
C=CCN(C(=O)Nc1ccc(F)cc1)C1CC(=O)N(c2ccc(OC)cc2)C1=O (stereo not drawn) | 3.9 | 3.3 | -6.4 | 21431* | 5.8 | 0.2
CC(=O)NC(Cc1cc(C)ccc1C)C(=O)N1CCN(C(=O)Nc2ccc(C(C)=O)cc2)CC1 (stereo not drawn) | ? | -6.2 | -4.1 | 17945* | -5.7 | 10.3
SMILES | BoNT A protease | BoNT F protease | Anthrax LF inh2 | Autofluor counter | MazEF act | PfHsp40 yeast
O=C(c1ccccc1)c1nc2c(n1O)CCCCC2 | 0.4 | -2.8 | -3.3 | 4574 | -4.2 | -1.0
N#Cc1cnc(SCC(=O)Nc2ccccc2C(F)(F)F)nc1N | ? | -3.9 | 4.1 | 17110* | -5.5 | -1.5
O=C(CSc1ncccc1C(=O)O)Nc1ccc2c(c1)OCCO2 | 0.4 | -3.4 | 2.5 | 5903 | 10.4 | -0.1
CC1CCCCN1C/C=C/c1ccccc1[N+](=O)[O-] (stereo not drawn) | -2.8 | -1.4 | -0.2 | 23342* | -1.2 | 1.7
COC(=O)Nc1ccc2c(c1)N(C(=O)CCN1CCN3CCCC3C1)c1ccccc1S2 (stereo not drawn) | ? | -3.7 | -1.3 | 23102* | -1.9 | -0.4
CCOc1ccccc1N1CCN(Cc2ccc(OC)c(OC)c2)CC1 | / | / | / | / | -10.1 | 1.3
